Screening results from PubChem BioAssay.
PABP1 MLLE inh = blocks PAM2 peptide binding to the PABP1 MLLE domain; AID 588489; inhibition, % at 20 µM; P11940; GST-MLLE / FITC-PAM2 fluorescence polarization; hit rate 0.36% among 360,000; in the data active means inhibition above about 35%, passing the limit was not always enough;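 further: plate controls were DMSO wells with GST-MLLE for no effect and wells lacking GST-MLLE protein for full effect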
Target sequence (P11940 whole entry, looked up, the tested form may be a part): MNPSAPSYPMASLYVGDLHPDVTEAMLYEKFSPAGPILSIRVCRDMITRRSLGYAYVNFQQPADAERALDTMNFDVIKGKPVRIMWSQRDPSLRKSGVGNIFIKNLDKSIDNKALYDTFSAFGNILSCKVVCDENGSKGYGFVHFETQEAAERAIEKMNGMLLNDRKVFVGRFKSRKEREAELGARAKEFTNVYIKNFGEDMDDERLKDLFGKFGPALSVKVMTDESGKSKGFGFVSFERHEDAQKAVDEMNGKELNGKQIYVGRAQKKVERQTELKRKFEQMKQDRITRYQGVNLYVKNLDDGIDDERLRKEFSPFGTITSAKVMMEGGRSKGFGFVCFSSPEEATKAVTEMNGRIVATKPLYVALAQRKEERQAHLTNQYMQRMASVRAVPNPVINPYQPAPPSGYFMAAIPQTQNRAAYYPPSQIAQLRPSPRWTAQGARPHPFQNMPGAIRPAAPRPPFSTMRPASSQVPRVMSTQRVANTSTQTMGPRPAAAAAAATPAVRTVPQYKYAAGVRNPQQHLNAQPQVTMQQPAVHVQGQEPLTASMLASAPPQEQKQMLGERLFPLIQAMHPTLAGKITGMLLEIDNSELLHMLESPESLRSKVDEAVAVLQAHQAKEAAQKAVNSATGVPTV
PERK inh = blocks human PERK kinase; AID 1416; Q9NZJ5; inhibition, % at 5.6 µM; hit rate 0.17% among 220,000; CHO PERK-DD fusion, SEAP luminescence translation reporter;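 active means inhibition above the mean inhibition of all tested compounds plus 3 SD, set separately per screening campaign, cut at about 2.9% in these data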;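 further: PERK kinase domain activated by AP20187 dimerizer at 100 nM; 0% = DMSO with dimerizer and 100% = rapamycin at 8.4 µM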
PABP FP inh = blocks human PABP binding to poly(A) RNA. P11940. fluorescence polarization. AID 2014. inhibition, % at 35 µM. hit rate 1% among 290,000;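 further: calls also rest on retests at 20 µM and on dose response follow-up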
eIF4H inh = inhibitors of RNA binding by human eIF4H | Q15056 | eIF4H fluorescence polarization binding assay | inhibition, % at 35 µM | hit rate 0.94% among 290,000 | AID 2012;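 further: calls also rest on retests at 20 µM and on dose response follow-up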
eIF4E 4G PPI = inhibitors of eIF4E and eIF4G interaction in translation initiation; TR-FRET eIF4E-eIF4GI(517-606) binding, 2 h; inhibition, % at 21.7 µM; hit rate 0.37% among 220,000; AID 782;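 active means inhibition above about 30%, limit read from the data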;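 further: 0% = full FRET control wells and 100% = background wells lacking eIF4GI fragment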
Active calls of the source: *; u = inconclusive; x = not tested or not shown; [ ] = remark or other dose. In the library only some 1.6% were active in any assay of this set; here they are far more common. Unless noted, how the calls were made is not given here.

SMILES | PABP1 MLLE inh | PERK inh | PABP FP inh | eIF4H inh | eIF4E 4G PPI
Cc1ccccc1CN(c1ccc(C(N)=O)cc1)S(C)(=O)=O | -3.9 | 0.7 | -8.4 | -3.8 | 8.1
COc1ccc(NC(=O)N(C)C[C@@H]2Oc3c(NC(=O)Nc4c(C)noc4C)cccc3C(=O)N([C@@H](C)CO)C[C@@H]2C)cc1 | -5.1 | x | x | x | x
Cc1cccc(NCCNc2cccc(C)c2)c1 | 5.7 | 0.6 | -4.3 | -7.2 | 4.1
O=C1CC2(CCN(C(=O)C3CC(=O)N(c4ccc(F)cc4)C3)CC2)Oc2ccccc21 (stereo unspecified) | -1.5 | x | x | x | x
Nc1ccc2oc(-c3ccccc3Cl)cc(=O)c2c1O | 11.9 | 0.2 | 5.5* | 90.2* | 5.1
COC(=O)c1ccc2c(c1)NC(=O)C(N1CCCC1)S2 (stereo unspecified) | -6.8 | -0.7 | 15.6 | 43.5 | -3.1
Cc1ccc(-n2c(-c3ccc(Cl)cc3Cl)n[nH]c2=S)cc1 | 0.8 | x | -5.2 | -5.6 | x
O=C1NN(c2ccc(Cl)cc2)C(=O)/C1=C\c1ccc(-c2cccc(C(=O)O)c2)o1 | -28.0 | 0.9 | 3.2 | 79.2 | 31.6*
Cc1ccccc1NC(=O)/C(C#N)=C\c1cc(C)n(-c2ccc(C(=O)O)cc2)c1C | -14.4 | 0.7 | 39.9* | u | 5.0
COc1ccc(C(=O)N2CCN(S(=O)(=O)c3ccc(C)cc3C)CC2)cc1S(=O)(=O)N1CCOCC1 | 4.2 | x | x | x | x
O=C(COC(=O)c1ccc(F)cc1F)Nc1ccc2[nH]c(=O)[nH]c2c1 | -18.6 | 1.2 | 15.6 | 21.1 | 5.4
O=C(NCSc1ccccc1)c1ccccc1 | 41.7* | x | x | x | x
S=c1[nH]nc(-c2ccccc2)n1/N=C/C=C/c1ccco1 | -11.3 | 0.2 | -16.4 | 91.0 | -1.4
Nc1nc(-c2ccc(Cl)cc2Cl)cn1N | -16.6 | 3.1* | -5.7 | 0.9 | -1.6
O=C(O)c1ccc(Nc2cnc3ccccc3n2)cc1 | 10.3 | 0.1 | -13.6 | -1.6 | -1.2
CCNS(=O)(=O)c1ccc(CCC(=O)NCc2ccc3c(c2)OCO3)cc1 | 2.4 | x | -8.2 | -0.5 | x
CCOC(=O)Cn1nc(-c2ccccc2)c2ccccc2c1=O | 0.1 | 0.0 | -6.6 | 6.6 | -4.0
Cc1cccc(NC(=S)NC(=O)c2cccs2)n1 | 40.8* | 0.0 | 1.8 | 1.3 | 4.8
NC(=O)COc1ccccc1/C=C1/SC(=O)N(CC(=O)N2CCc3ccccc3C2)C1=O | 3.3 | -1.0 | -0.8 | 3.9 | 2.4
Cn1nnc(NC(=S)NC(=O)/C=C/c2ccco2)n1 | 29.9 | -0.5 | 81.5* | 87.7* | -1.7
COc1ccc(OC)c(/C=C/C(=O)N2C(=O)c3cccc(N)c3C2=O)c1 | 39.7* | 0.2 | -2.5 | 7.8 | -33.3
CN(C)c1ccc(NC(=O)CN2CCN(c3ccc(F)cc3)CC2)cc1 | 5.9 | x | -0.9 | 2.1 | x
COc1ccc(N2CCN(C(=O)CCNC(=O)Cn3ccc4ccccc4c3=O)CC2)cc1 | 1.6 | 1.3 | -8.7 | -0.7 | 78.5*
Cc1nc(C)c(C(=O)Nc2ncc([N+](=O)[O-])s2)o1 | 12.4 | -0.6 | 8.2* | 54.1 | 14.3
Cc1ccc(NC(=S)Nc2ccccn2)cc1C | 40.5* | 0.3 | -1.7 | 1.1 | -3.4
SMILES | PABP1 MLLE inh | PERK inh | PABP FP inh | eIF4H inh | eIF4E 4G PPI
COc1cccc(C(=O)CN2CCN(S(=O)(=O)c3cccc([N+](=O)[O-])c3)CC2)c1 | 16.4 | 0.7 | -8.2 | 2.5 | -0.7
CCCCc1c(O)nc(SCCN(C)C)n(-c2ccccc2)c1=O | 37.8* | 0.4 | -12.8 | -14.3 | -3.8
Cn1c(=O)oc2cc(S(=O)(=O)NCc3ccncc3)ccc21 | 3.9 | 0.2 | 67.4* | 71.5* | 4.8
CC1=NN(C(=O)c2ccc(Br)cc2)C(O)(C(F)(F)OC(F)(F)F)C1 (stereo unspecified) | -8.2 | 0.4 | 7.5 | 4.1 | -5.7
CCOC(=O)c1ccccc1NC(=O)Cn1cnc2c(nnn2-c2ccc(C)cc2)c1=O | -7.6 | 0.2 | 5.0 | 4.9 | 50.3*
O=C1C2CC=C(Cl)CC2C(=O)N1CN(Cc1ccco1)CN1C(=O)C2CC=C(Cl)CC2C1=O (stereo unspecified) | -7.4 | 1.5 | 54.0* | 65.8* | -0.3
Cc1cccc(OCC(=O)N2CCOCC2)c1 | 0.8 | 0.4 | 99.4* | 8.3* | 1.5
